In the library only some 3.5% were active in any assay of this set; here they are far more common.
GPR151 activ: activates the human receptor GPR151; PathHunter beta-arrestin GPR151 cells, luminescence; actives 1% (n = 650,000); AID 1508602; activation, % at 11.2 µM; Q8TDV0; in the data active = activation above about 4.9%;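 also: 0% = median of compound wells and 100% = cells with positive control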
TEAD-YAP block: TEAD-YAP interaction inhibition; actives 1.4% (n = 640,000); HEK-TIYL cells, TEAD-Gal4/YAP UAS-luciferase luminescence; inhibition, % at 9.12 µM; in the data active = inhibition above about 32%;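 also: 0% = median of test compound wells and 100% = reference inhibitor wells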
MITF inh: blocks human microphthalmia-associated transcription factor. actives 0.91% (n = 650,000). AlphaScreen MITF homodimerization, bead proximity signal. inhibition, % at 2.6 µM. O75030; in the data active = inhibition above about 50%;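 also: 0% = vehicle wells with protein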
FBW7 act: human FBW7 E3 ligase activation, primary screen; Q969H0; AlphaScreen FBW7–phospho-cyclin E peptide binding, activator screen; normalized activity (activation), % at 26.1 µM; actives 0.13% (n = 650,000); in the data active = normalized activity above about 1.9%;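 also: purified mutant Fbw7 with reduced substrate affinity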
An asterisk follows results filed as active.

How did COc1ccccc1OCC(=O)Nc1cccc(C(=O)O)c1 do in these assays?
GPR151 activ: -7.1; TEAD-YAP block: 35.6*; MITF inh: -8.9; FBW7 act: 0.0

Results for CCOc1cc(CN2CCN(Cc3ccco3)CC2)ccc1OC ?
GPR151 activ: 1.3; TEAD-YAP block: -12.4; MITF inh: 45.1; FBW7 act: -0.2

How did O=C(CSc1nnc(-c2ccc3c(c2)OCO3)o1)Nc1ccc2[nH]c(=O)[nH]c2c1 do in these assays?
GPR151 activ: 1.1; TEAD-YAP block: 0.4; MITF inh: -30.2; FBW7 act: 4.6*

How did CONC(=O)Nc1ccccc1[N+](=O)[O-] do in these assays?
GPR151 activ: 1.5; TEAD-YAP block: 12.3; MITF inh: 1.7; FBW7 act: -0.1

What do the screens show for `Cc1nn(C)c(C)c1-c1nc(NC2CCN(Cc3ccccc3)CC2)c2ncn(C(C)C)c2n1`?
GPR151 activ: -0.4; TEAD-YAP block: 72.0*; MITF inh: -1.6; FBW7 act: 0.0

How did O=[N+]([O-])c1cccc(/C=N/Nc2nnnn2-c2cccc3ccccc23)c1 do in these assays?
GPR151 activ: 0.9; TEAD-YAP block: -6.6; MITF inh: -5.5; FBW7 act: -0.2

Results for Cc1cc(C(=O)N2CCN(Cc3ccccc3)CC2)on1 ?
GPR151 activ: -0.3; TEAD-YAP block: -3.0; MITF inh: 16.3; FBW7 act: 1.9*

How did Nc1nnc(CC(=O)N/N=C\c2ccc(O)c(O)c2)s1 do in these assays?
GPR151 activ: 1.2; TEAD-YAP block: 4.2; MITF inh: 52.4*; FBW7 act: -0.3

What do the screens show for `CCOc1ccc(CN2CCN(Cc3cnc(-c4ccccc4)s3)CC2CCO)cc1` (stereo not drawn)?
GPR151 activ: -0.5; TEAD-YAP block: 12.1; MITF inh: 15.9; FBW7 act: 0.0

Results for O=C(COC(=O)c1ccc(O)cc1)NC1CCCCCC1 ?
GPR151 activ: 0.6; TEAD-YAP block: -5.8; MITF inh: -5.8; FBW7 act: 0.1

How did CCN(CCN(C)C)c1ncnc2c1cnn2-c1ccc(Cl)cc1 do in these assays?
GPR151 activ: -1.4; TEAD-YAP block: 50.0*; MITF inh: 5.0; FBW7 act: -0.2

How did CCC1(O)CC2CN(CCc3c([nH]c4ccccc34)[C@@](C(=O)OC)(c3cc4c(cc3OC)N(C)C3[C@]45CCN4CC=C[C@@](CC)([C@@H](OC(C)=O)[C@]3(O)C(=O)OC)[C@H]45)C2)C1 (stereo partly drawn) do in these assays?
GPR151 activ: -0.5; TEAD-YAP block: 69.5*; MITF inh: 10.1; FBW7 act: -0.1

Results for COc1ccc(-c2c(C)nn3c(NCc4cccnc4)cc(C)nc23)cc1 ?
GPR151 activ: 2.7; TEAD-YAP block: 15.2; MITF inh: 6.0; FBW7 act: 0.0

How did CC(NC(=O)C(=O)NCCc1ccc(Cl)cc1)c1ccccc1 (stereo not drawn) do in these assays?
GPR151 activ: -1.2; TEAD-YAP block: 16.1; MITF inh: 17.7; FBW7 act: 0.4

Results for O=C1N=C(N2CCOCC2)S/C1=C/c1ccc(O)cc1 ?
GPR151 activ: -0.1; TEAD-YAP block: 47.0*; MITF inh: 8.0; FBW7 act: -0.3

How did Cc1nc2ccccc2n1CC1CCN(S(=O)(=O)/C=C/c2ccccc2)CC1 do in these assays?
GPR151 activ: -0.2; TEAD-YAP block: 32.8*; MITF inh: -2.8; FBW7 act: -0.2

What do the screens show for `CC1(C)CC(=O)c2cc3c(N)c(C(=O)NC4CCCCC4)sc3nc2C1`?
GPR151 activ: -0.2; TEAD-YAP block: -1.9; MITF inh: 21.6; FBW7 act: 2.4*

Results for Cc1cccc(-n2ncc3c(NC(C)(C)C)ncnc32)c1 ?
GPR151 activ: 1.3; TEAD-YAP block: 82.4*; MITF inh: -3.1; FBW7 act: 0.0

Results for CC(=O)N1CCc2c(sc(NC(=O)/C=C/c3cccs3)c2C#N)C1 ?
GPR151 activ: 0.1; TEAD-YAP block: 58.0*; MITF inh: 8.9; FBW7 act: -0.1

Results for O=c1oc2cc(O)ccc2cc1-c1nnc(Nc2ccc(F)cc2)s1 ?
GPR151 activ: 1.0; TEAD-YAP block: -9.9; MITF inh: -2.8; FBW7 act: 0.0

What do the screens show for `O=C(Cc1noc2ccccc12)Nc1cccc(-c2ccc(N3CCCC3)nn2)c1`?
GPR151 activ: -0.4; TEAD-YAP block: 47.9*; MITF inh: 5.9; FBW7 act: 0.0

How did Cc1cc(C)nc(Oc2ccc(N)cc2)n1 do in these assays?
GPR151 activ: 0.1; TEAD-YAP block: 52.4*; MITF inh: 16.5; FBW7 act: 1.9*

How did CSc1ncccc1C(=O)NCC1Cc2cc(F)cc(-c3cnccn3)c2O1 (stereo not drawn) do in these assays?
GPR151 activ: -0.8; TEAD-YAP block: 4.7; MITF inh: 8.3; FBW7 act: -0.1

How did c1ccc(CNc2cc(Nc3ccc(N4CCOCC4)cc3)ncn2)cc1 do in these assays?
GPR151 activ: -2.0; TEAD-YAP block: -20.5; MITF inh: 18.3; FBW7 act: 0.1
